In PubChem BioAssay (NCI):
Compounds without any hit were thinned out: in the full panel of roughly 79,000, 15% have a hit. A number with no mark means an inactive call. The source made the active and inactive calls. Rule as the data show it: active = growth inhibition above about 70%; inactive = the rest. Where a SMILES comes first, the peptide text is derived from it. The star is where a group is joined. Cbz = O=C(OCc1ccccc1)*; Bn = c1ccc(C*)cc1

Test: NCI Yeast Anticancer Drug Screen. Data for the sgs1 mgt1 strain (AID 161);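 also: 0% = growth of cultures given vehicle only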
Settings: S. cerevisiae sgs1 mgt1 strain, at 50.0 µM, hits give high values
In short: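 Percent growth inhibition was derived by comparing compound-exposed mutant yeast with vehicle-exposed cultures. The strain carries alterations in DNA damage repair.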

Row | SMILES | growth inhibition
1 | CC(=O)OC/C=C(\C)CC(/C=C(C)/C=C/C1=C(C)CCCC1(C)C)S(=O)(=O)c1ccccc1 (stereo not given) | -6.15%
2 | O=c1nc(/C=C/c2ccccc2Cl)cc2n1CCN2CCO | -4.2%
3 | CCC(=O)Oc1cccc2ccccc12 | -14.8%
4 | Cc1ccc(C)c(NC(=O)Oc2ccc(Br)cc2Br)c1 | 3.4%
5 | CC1CCCC2C(=O)OC(=O)C12 (stereo not given) | -13.1%
6 | CNNCCCC(=O)NC(C)C | 9.25%
7 | CSc1ccccc1N1C(=O)CSC1=S | 41.5%
8 | CC(C)([NH-])C[NH-].[Cl][Pt+2][Cl] | -24.5%
9 | O=[N+]([O-])c1ccc(S(=O)(=O)/N=C/c2ccccc2)cc1 | 8.75%
10 | O=C(O)CNCc1ccccc1 | 14.6%
11 | CCOC(=O)C(Cc1cn(C(C)=O)c2ccccc12)P(=O)(OCC)OCC (stereo not given) | -15.2%
12 | O=C1CCC2=NCc3c(ccc4ccccc34)N12 | -12.9%
13 | CC(C)C(NC(=O)C(CSCc1ccccc1)NC(=O)OCc1ccccc1)C(N)=O (stereo not given) (Cbz-Cys(Bn)-Val-NH2; configuration not given here) | 1.6%
14 | C#CCC1CCCC/C1=N\Nc1ccc([N+](=O)[O-])cc1[N+](=O)[O-] (stereo not given) | -4.4%
15 | COc1cc(O)c2c(c1)C(=O)C1=C(C2=O)C(O)C[C@@](C)(O)C1 (stereo not given in full) | 92% (active)
16 | CSc1ccc(NC(=O)Nc2ccccc2F)cc1 | 17.2%
17 | CN(C)CC1CCC/C(=C\c2ccccc2)C1=O (stereo not given) | 47.8%
18 | O=C1CSC(c2cccc(O)c2)N1c1nncs1 (stereo not given) | 21.9%
19 | CC(C)C(C)(C)C(N)=O | -9.1%
20 | NC(N)=NOCC(=O)O | -8.85%

Row | SMILES | growth inhibition
21 | OCC(O)COc1cccc2cccnc12 (stereo not given) | 0.4%
22 | O=C(O)c1ccccc1NC(=O)C1CCCCC1 | 16.3%
23 | CSC1=C(C#N)C(=O)N(c2ccc(C)cc2)C(=O)C1C#N (stereo not given) | 31.1%
24 | CNC1C(O)C(OC2C(N)CC(N)C(OC3OC(CN)C(O)C(O)C3O)C2O)OCC1(C)O (stereo not given) | -12.7%
25 | CCC1c2c(cc(=O)[nH]c2O)C(=O)N1Cc1ccccc1 (stereo not given) | 7.75%
26 | CCCCNS(=O)(=O)c1n[nH]c(=O)[nH]c1=O | -37.9%
27 | CC(C)CCNCCC(C)C | -2.85%
28 | N#C/C(=C\c1ccccc1)c1cccc(Br)c1 | 17.4%
29 | COc1ccc(S(=O)Cc2cc(OC)c(OC)c(OC)c2)cc1 (stereo not given) | -61.7%
30 | C/C(CC(=O)Nc1ccc(Cl)c(Cl)c1)=N/NC(=O)C[N+](C)(C)C | -6.3%
31 | O=C(O)c1cc(Cl)ccc1-c1ccc(Cl)cc1C(=O)Nc1ccc2c(c1)Cc1ccccc1-2 | 94.6% (active)
32 | Cc1ccc(S(=O)(=O)C/C(=N\Nc2ccc([N+](=O)[O-])cc2[N+](=O)[O-])c2ccccc2)cc1 | 17.6%
33 | CC(=O)OC[C@@H](COC(=O)/C=C/c1ccc(O)cc1)OC1OC(CO)C(O)C(O)C1O (stereo not given in full) | -21.8%
34 | COc1ccc(C(=O)c2ccc(OC)cc2)cc1 | -3.1%
35 | CCN(CC)CCN1C(=O)C2C3C=CC(C3)C2C1=O (stereo not given) | 3.25%
36 | C/C=C(/C)C(C#N)(CCC)C(=O)OCC (stereo not given) | -8.7%
37 | CCN(CC)C(=O)c1cccc(C(=O)N(CC)CC)n1 | 10.2%
38 | CCN(CC)Cc1cc(NC(C)=O)ccc1O | -17.4%
39 | NC(N)=N/N=C(\c1ccc(Cl)cc1)C1CC1 | -11.9%
40 | CC(=O)N(C(C)=O)c1cc2c3c(c1)CCCN3CCC2 | -22.1%

Test: NCI Yeast Anticancer Drug Screen. Data for the cln2 rad14 strain (AID 165);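 also: 0% = growth equal to vehicle treated cultures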
Settings: S. cerevisiae cln2 rad14 strain, at 50.0 µM, hits give high values
In short: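 Relative to vehicle controls, growth inhibition of compound-treated cln2 rad14 yeast was recorded.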

Row | SMILES | growth inhibition
41 | CC(=O)OC/C=C(\C)CC(/C=C(C)/C=C/C1=C(C)CCCC1(C)C)S(=O)(=O)c1ccccc1 (stereo not given) | 2.05%
42 | O=c1nc(/C=C/c2ccccc2Cl)cc2n1CCN2CCO | 4.1%
43 | CCC(=O)Oc1cccc2ccccc12 | -14.3%
44 | Cc1ccc(C)c(NC(=O)Oc2ccc(Br)cc2Br)c1 | -28.1%
45 | CC1CCCC2C(=O)OC(=O)C12 (stereo not given) | -60.6%
46 | CNNCCCC(=O)NC(C)C | 2.75%
47 | CSc1ccccc1N1C(=O)CSC1=S | 19.1%
48 | CC(C)([NH-])C[NH-].[Cl][Pt+2][Cl] | -23.4%
49 | O=[N+]([O-])c1ccc(S(=O)(=O)/N=C/c2ccccc2)cc1 | 14.7%
50 | O=C(O)CNCc1ccccc1 | -4.45%
51 | CCOC(=O)C(Cc1cn(C(C)=O)c2ccccc12)P(=O)(OCC)OCC (stereo not given) | -1.15%
52 | O=C1CCC2=NCc3c(ccc4ccccc34)N12 | -42.9%
53 | CC(C)C(NC(=O)C(CSCc1ccccc1)NC(=O)OCc1ccccc1)C(N)=O (stereo not given) (Cbz-Cys(Bn)-Val-NH2; configuration not given here) | -3.65%
54 | C#CCC1CCCC/C1=N\Nc1ccc([N+](=O)[O-])cc1[N+](=O)[O-] (stereo not given) | -1.75%
55 | COc1cc(O)c2c(c1)C(=O)C1=C(C2=O)C(O)C[C@@](C)(O)C1 (stereo not given in full) | 75.5% (active)
56 | CSc1ccc(NC(=O)Nc2ccccc2F)cc1 | -20.5%
57 | CN(C)CC1CCC/C(=C\c2ccccc2)C1=O (stereo not given) | 32.5%
58 | O=C1CSC(c2cccc(O)c2)N1c1nncs1 (stereo not given) | 12.7%
59 | CC(C)C(C)(C)C(N)=O | 13.9%
60 | NC(N)=NOCC(=O)O | -42.5%

Row | SMILES | growth inhibition
61 | OCC(O)COc1cccc2cccnc12 (stereo not given) | -26.1%
62 | O=C(O)c1ccccc1NC(=O)C1CCCCC1 | 0.85%
63 | CSC1=C(C#N)C(=O)N(c2ccc(C)cc2)C(=O)C1C#N (stereo not given) | 24.4%
64 | CNC1C(O)C(OC2C(N)CC(N)C(OC3OC(CN)C(O)C(O)C3O)C2O)OCC1(C)O (stereo not given) | 4.85%
65 | CCC1c2c(cc(=O)[nH]c2O)C(=O)N1Cc1ccccc1 (stereo not given) | 4.25%
66 | CCCCNS(=O)(=O)c1n[nH]c(=O)[nH]c1=O | -12.4%
67 | CC(C)CCNCCC(C)C | -36.3%
68 | N#C/C(=C\c1ccccc1)c1cccc(Br)c1 | -22.9%
69 | COc1ccc(S(=O)Cc2cc(OC)c(OC)c(OC)c2)cc1 (stereo not given) | -19.8%
70 | C/C(CC(=O)Nc1ccc(Cl)c(Cl)c1)=N/NC(=O)C[N+](C)(C)C | 26.6%
71 | O=C(O)c1cc(Cl)ccc1-c1ccc(Cl)cc1C(=O)Nc1ccc2c(c1)Cc1ccccc1-2 | 87.8% (active)
72 | Cc1ccc(S(=O)(=O)C/C(=N\Nc2ccc([N+](=O)[O-])cc2[N+](=O)[O-])c2ccccc2)cc1 | 12.4%
73 | CC(=O)OC[C@@H](COC(=O)/C=C/c1ccc(O)cc1)OC1OC(CO)C(O)C(O)C1O (stereo not given in full) | 1.7%
74 | COc1ccc(C(=O)c2ccc(OC)cc2)cc1 | -17.6%
75 | CCN(CC)CCN1C(=O)C2C3C=CC(C3)C2C1=O (stereo not given) | -14.9%
76 | C/C=C(/C)C(C#N)(CCC)C(=O)OCC (stereo not given) | 3%
77 | CCN(CC)C(=O)c1cccc(C(=O)N(CC)CC)n1 | 39.4%
78 | CCN(CC)Cc1cc(NC(C)=O)ccc1O | 11.1%
79 | NC(N)=N/N=C(\c1ccc(Cl)cc1)C1CC1 | -13.2%
80 | CC(=O)N(C(C)=O)c1cc2c3c(c1)CCCN3CCC2 | -36.8%
